Assay results taken from PubChem BioAssay.
Activity calls are given as the source filed them.

Experiments:
Albumin (Bos taurus) = Albumin (Bos taurus) (UniProt P02769); assay: compounds binding labelled BSA control protein – biochemical, small-molecule microarray, Alexa647 label, 635/667 nm fluorescence, artefact control for SMM control protein annotation, profiling panel (AID 1118); details: BSA-A647 binding, fluorescence 635 nm, higher = more signal;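 also: score merges 667 nm emission intensity and signal-to-noise per printed compound spot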
[1] = probe aXIP binding to arrayed compounds – biochemical, NeuroSMM set, 635/667 nm fluorescence, primary screen (AID 1119); details: small-molecule microarray, higher = more signal, called active from +8 up or from −8 down;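 also: probe is the protein aXip251-270 applied at 1 µg/mL to compound-printed slides; binding of probe to printed compounds measured as 667 nm fluorescence plus signal to noise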
[2] = probe aNOTCH3 binding on compound microarray – biochemical, small-molecule microarray, 635/667 nm fluorescence, primary screen (AID 1120); details: higher = more signal;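 also: probe is a biotin-tagged antibody raised against NOTCH3 rather than NOTCH3 protein; score merges spot fluorescence near 667 nm with spot signal to noise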
[3] = probe aNOTCH2 binding on compound microarray – biochemical, small-molecule microarray, 635/667 nm fluorescence, primary screen (AID 1121); details: higher = more signal;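 also: score merges feature fluorescence read at 667 nm with its signal to noise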
[4] = target: Carbonic anhydrase 2 (Homo sapiens) (UniProt P00918); assay: compounds binding carbonic anhydrase 2 – biochemical, small-molecule microarray, Alexa647-labelled CAII, profiling panel (AID 1122); details: CAII-A647 binding fluorescence, higher = more signal
[5] = COS7 lysate on small-molecule microarray, probe aHis, 635 nm (AID 1123); details: COS7 cell lysate, fluorescence, higher = more signal;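 also: z-score combines 667nm fluorescence intensity with signal-to-noise per printed compound spot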
[6] = probe aLAP1 signal on lysate-treated microarray – cell lysate, small-molecule microarray, COS7 lysate, primary screen (AID 1124); details: probe aLAP1, fluorescence, higher = more signal;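 also: lysate comes from COS7 cells expressing LAP1 and is applied at 0.3 µg/mL; score merges spot fluorescence near 667 nm with signal-to-noise over triplicate slides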
Sam68 (KHDRBS1) = assay: compounds binding KHDRBS1 protein – biochemical, small-molecule microarray, 635 nm fluorescence, primary screen (AID 1125); details: higher = more signal;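 also: score merges 667 nm channel intensity with signal to noise over triplicate slides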
[7] = tested on: Chordin-like protein 2 (CHRDL2); assay: compounds binding chordin-like 2 – biochemical, small-molecule microarray, 635 nm fluorescence, primary screen (AID 1126); details: fluorescence 635 nm, higher = more signal;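 also: printed compound slides probed with Chrdl2 protein at 4 µg/mL for 1 h at 4 C; score merges 667 nm emission intensity with signal to noise over three replicate slides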
[8] = target: Concanavalin-A (Canavalia ensiformis) (UniProt P02866); assay: compounds binding concanavalin A lectin – biochemical, small-molecule microarray, Alexa647 label, 635 nm, artefact control for SMM control protein annotation, primary screen (AID 1127); details: ConA-A647 binding fluorescence, higher = more signal;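 also: z combines 667 nm emission intensity with signal-to-noise across three replicate slides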
Chain of Concanavalin-A (Canavalia ensiformis) (P02866 whole entry, looked up): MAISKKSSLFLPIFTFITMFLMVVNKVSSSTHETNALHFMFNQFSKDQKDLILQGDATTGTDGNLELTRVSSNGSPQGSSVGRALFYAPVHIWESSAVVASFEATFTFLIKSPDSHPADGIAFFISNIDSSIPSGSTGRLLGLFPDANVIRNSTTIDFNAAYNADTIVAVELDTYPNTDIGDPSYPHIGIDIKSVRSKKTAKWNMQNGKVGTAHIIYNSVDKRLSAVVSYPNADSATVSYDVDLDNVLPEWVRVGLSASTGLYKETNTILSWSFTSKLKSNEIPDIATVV

Chain of Albumin (Bos taurus) (P02769 whole entry, looked up): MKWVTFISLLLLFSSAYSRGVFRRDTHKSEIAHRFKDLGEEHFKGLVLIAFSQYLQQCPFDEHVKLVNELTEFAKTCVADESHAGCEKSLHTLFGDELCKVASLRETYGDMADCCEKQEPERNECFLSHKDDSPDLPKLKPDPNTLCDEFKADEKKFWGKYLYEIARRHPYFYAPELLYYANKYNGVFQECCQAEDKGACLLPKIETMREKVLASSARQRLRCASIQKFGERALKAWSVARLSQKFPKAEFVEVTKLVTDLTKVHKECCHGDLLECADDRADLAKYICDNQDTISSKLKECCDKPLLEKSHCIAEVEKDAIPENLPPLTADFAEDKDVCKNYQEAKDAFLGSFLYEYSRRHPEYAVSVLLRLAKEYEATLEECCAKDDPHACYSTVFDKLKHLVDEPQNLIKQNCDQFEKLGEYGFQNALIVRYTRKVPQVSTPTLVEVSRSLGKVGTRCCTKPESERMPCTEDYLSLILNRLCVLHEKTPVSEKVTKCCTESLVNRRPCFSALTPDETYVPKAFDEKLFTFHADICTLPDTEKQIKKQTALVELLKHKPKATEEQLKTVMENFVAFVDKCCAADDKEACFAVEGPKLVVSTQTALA

Structure (SMILES) | composite z-score (Albumin (Bos taurus)) | composite Z-score [1] | composite z-score [2] | composite z-score [3] | composite z-score [4] | composite z-score [5] | composite z-score [6] | composite z-score (Sam68 (KHDRBS1)) | composite z-score [7] | composite z-score [8]
COCCCNC(=O)[C@@]1(Cc2ccccc2I)c2ccccc2C(=O)N(Cc2ccccc2C(F)(F)F)[C@H]1c1ccc(CO)cc1 | 0.251 | 0.29 (inactive) | -0.136 | -0.148 | 0.487 | 1.85 | -0.462 | 0.302 | -1.44 | -0.375
CC[C@@H](O[Si](C#C[Si](C(C)C)(C(C)C)C(C)C)(C(C)C)C(C)C)c1cn(Cc2cccc(Cl)c2)nn1 | 0.0711 | -0.0359 (inactive) | -0.119 | -0.0495 | 0.226 | 0.233 | 0.773 | 1.04 | 0.451 | 0.68
O=C1O[C@H](c2ccccc2)[C@H](c2ccccc2)N2[C@H]1[C@@H](C(=O)O)[C@]1(C(=O)Nc3ccc(C#CC4(O)CCCCCC4)cc31)[C@H]2c1ccccc1OCCO | 0.9 | 0.0463 (inactive) | 0.451 | 0.0979 | 0.487 | 1.27 | 0.774 | 1.32 | 0.0298 | 1.14
C=C[C@@H](CO)NS(=O)(=O)c1ccc(Br)cc1 | 0.225 | -0.67 (inactive) | -0.331 | -0.17 | -0.359 | -0.412 | -0.32 | -2.22 | 0.222 | -1.76
[N-]=[N+]=NCc1ccccc1[C@H]1OC(c2ccc(OCCCO)cc2)=N[C@@]1(Cc1ccccc1N=[N+]=[N-])C(=O)N1CCOCC1 | 0.939 | 0.594 (inactive) | 0.0159 | -0.0895 | 0.676 | 2.57 | -0.14 | 1.3 | -0.596 | 1.14
COCCOC(=O)N1C(=O)[C@@]2(c3cc(C#CCCO)ccc31)[C@H](c1ccc(O)cc1)N1[C@H](c3ccccc3)[C@H](c3ccccc3)OC(=O)[C@H]1[C@@H]2C(=O)NC[C@H](O)c1ccccc1 | 0.417 | 0.406 (inactive) | -0.0105 | -0.0858 | 0.529 | 1.89 | 1.08 | 1.29 | 0.181 | 0.613
CCCCCCc1nc(-c2ccc(OC)nc2)c(C)c2c1[Si](C(C)C)(C(C)C)OC2 | -0.854 | 0.268 (inactive) | -0.122 | -0.12 | -0.195 | -0.039 | -0.459 | 0.18 | 0.492 | -0.141
CC(C)C[C@@H]1NC(=O)[C@H]2C[C@@H](C(=O)O)[C@@H](c3cccc(OCCO)c3)N2C1=O | -0.371 | -0.12 (inactive) | -0.0014 | -0.0761 | 0.265 | 1.38 | 0.327 | 0.531 | 1.12 | 0.587
COC(=O)[C@@]1(Cc2ccccc2)[C@H]2c3cc(C(=O)N(C)C)n(CCF)c3C[C@H]2CN1C(=O)c1ccccc1 | 1.11 | 0.507 (inactive) | 0.62 | 0.334 | 0.531 | 3.26 | 1.08 | 0.302 | -0.927 | 0.517
COCCOC(=O)N1C(=O)[C@@]2(c3cc(C#CC4=CCCCC4)ccc31)[C@H](c1ccc(O)cc1)N1[C@H](c3ccccc3)[C@H](c3ccccc3)OC(=O)[C@H]1[C@@H]2C(=O)N1CCc2cc(OC)c(OC)cc2C1 | 0.699 | -0.007 (inactive) | -0.0014 | -0.0454 | 0.468 | 2.29 | 0.743 | 1.28 | -0.329 | 0.753
C=C(C(=O)CC[C@@H](OC(=O)c1ccccc1-c1ccccc1C(=O)O)c1cccc(OCCO)c1)C(C)C | -0.757 | -0.88 (inactive) | 0.107 | -0.0402 | 0.555 | 0.139 | 1.2 | 0.152 | 1.26 | -0.539
C=CCNC(=O)[C@@H]1[C@H]2C(=O)O[C@H](c3ccccc3)[C@H](c3ccccc3)N2[C@H](c2ccc(OCCO)cc2)[C@@]12C(=O)N(C(=O)OCCOC)c1ccccc12 | 0.258 | 1.01 (inactive) | -0.0362 | -0.0432 | 0.589 | 2.37 | 0.67 | 1.29 | 0.389 | 1.03
COC(=O)c1c2oc(c1C(=O)OC)C(=O)N[C@H](Cc1ccccc1)Cn1cc(nn1)C1(CCCCC1)NC(=O)N[C@H](CO)CC2 | 0.264 | 0.605 (inactive) | -0.0113 | -0.15 | 0.765 | 0.856 | 0.474 | 0.0112 | -0.2 | -1.71
CN1C(=O)C2C=CC(C(O)COCc3ccccc3)N(Nc3ccc([N+](=O)[O-])cc3[N+](=O)[O-])C2C1=O (stereo not given) | 0.186 | 0.215 (inactive) | 0.0596 | 0.046 | 0.368 | 1.49 | 0.578 | 0.447 | -0.693 | -0.445
COC(=O)C(CC#Cc1ccc2c(c1)[C@]1(C(=O)N2)[C@H](c2ccccc2OCCO)N2[C@H](c3ccccc3)[C@H](c3ccccc3)OC(=O)[C@H]2[C@@H]1C(=O)N1CCN(c2ncccn2)CC1)C(=O)OC | 0.706 | 0.156 (inactive) | 0.0052 | -0.132 | 0.23 | 1.18 | 0.309 | 1.31 | 1.1 | 1.11
COc1cc2c(cc1O)C(C)N(Cc1sc3ccccc3c1Cl)CC2 (stereo not given) | 1.01 | -0.768 (inactive) | -0.014 | -0.0158 | 0.937 | 0.477 | -0.181 | -1.44 | -1.9 | -1.53
